Hits are enriched below; roughly 3.5% of the tested compounds scored in any of these assays.
BoNT F protease – BoNT F light chain protease inhibition; Multiplex microsphere protease cleavage assay, flow cytometry; inhibition, % at 10 µM; 360,000 compounds, 0.22% hits; in the data active means inhibition above about 35%, passing the limit was not always enough; inconclusive means no clear call, values can overlap the other calls
3CLpro inhibitor – SARS-CoV 3CLpro protease inhibition. P0C6X7. recombinant SARS-CoV 3CLpro, quenched FRET peptide cleavage. inhibition, % at 6 µM. 290,000 compounds, 0.14% hits. AID 1706; in the data active means inhibition above about 12%
Bead autofluor – flagged as autofluorescent in microsphere protease counterscreen | compound autofluorescence counterscreen, microsphere flow cytometry; active compounds read high | fluorescence intensity (no concentration beside the values) | 360,000 compounds, 3.1% hits | AID 624483; in the data active means fluorescence intensity above about 16000; inconclusive means no clear call, values can overlap the other calls
BoNT A protease – BoNT A light chain protease inhibition | multiplex microsphere protease substrate cleavage, flow cytometry | inhibition, % at 10 µM | 360,000 compounds, 0.17% hits
Anthrax LF inh2 – inhibitors of Bacillus anthracis lethal factor protease; 360,000 compounds, 0.12% hits; AID 588501; inhibition, % at 10 µM; P15917; multiplex microsphere protease cleavage assay, LF
Each line names hits and unclear results; the compound was inactive in the other large screens. Unless noted, no stated cut-off is given here; in the data, active means inhibition above about 30%; inconclusive means no clear call, values can overlap the other calls; inactive means below that.

CC(=O)c1c(N2CCN(c3cccc(Cl)c3)CC2)nc(=S)n(-c2ccccc2)c1C	none
CC1(C)C(=O)OC(c2ccccc2)C(C)(C)C1=O (centres undefined)	BoNT F protease inconclusive, BoNT A protease inconclusive
CCn1c(SCc2nnc(-c3ccccc3)o2)nnc1-c1ccc(S(=O)(=O)N2CCCC2)cc1	Bead autofluor 23063
COc1cc(C(=O)Oc2ccc3c(c2)OCC3=O)cc(OC)c1OC	BoNT F protease 43.7
Cc1nn(Cc2c(F)c(F)c(F)c(F)c2F)c(C)c1NC(=O)c1c([N+](=O)[O-])cnn1C	Bead autofluor 22419
N/C(=N/O)c1nc(N2CCCC2)nc(N(c2ccccc2)c2ccccc2)n1	none
Cc1ccc(NC(=O)CCC(=O)OCC(F)(F)C(F)F)cc1	Bead autofluor 21194, BoNT A protease inconclusive
CN(C)c1ccc(C(=O)Nc2cc(C(F)(F)F)ccc2-n2cncn2)cc1	BoNT F protease inconclusive
CC(C)CC(=O)OCc1cn(-c2ccccc2)nn1	Bead autofluor 21300
O=C1N/C(=C\c2ccsc2)C(=O)N1Cc1ccc(F)cc1	none
Cc1ccc(NC(=O)CN2C(=O)S/C(=C\c3ccc(C(=O)O)cc3)C2=O)cc1	none
O=C(O)c1ccccc1C(=O)Nc1ccc(Oc2ccccc2)cc1	none
Cc1nn(Cc2c(F)c(F)c(F)c(F)c2F)c(C)c1NC(=O)c1nn(C)cc1[N+](=O)[O-]	Bead autofluor 22913, BoNT A protease inconclusive
COc1ccc(N2CCN(C(=O)c3ccc(CNS(=O)(=O)c4ccc(C)cc4)cc3)CC2)cc1	none
OC(CN(c1ccccc1)c1ccccc1)Cn1cnc2ccccc21 (centres undefined)	none
COc1ccccc1C(=O)C1Nc2ccccc2-c2nnc(SC)nc2O1 (centres undefined)	Bead autofluor 21854
COc1ccc(CC(=O)NC2CCN(Cc3nnnn3C(C)(C)C)CC2)cc1OC	Bead autofluor 20961, BoNT A protease inconclusive
CN1C(=O)c2ccccc2C(C(=O)NCc2ccco2)C1c1c[nH]c2ccccc12 (centres undefined)	none
CC(C)N1C(=O)CCC1C(=O)NCCc1ccccc1 (centres undefined)	Bead autofluor 23958
CN(C)c1nc(OCCNC(=O)COc2ccc(Cl)cc2Cl)nc(N(C)C)n1	Bead autofluor 22763
COc1ccc(NC(=O)C2CC(=O)NC(Nc3cccc(C)c3)=N2)cc1 (centres undefined)	none
COc1cc(NC(=O)Cc2nn(C)c(=O)c3ccccc23)cc(OC)c1OC	Bead autofluor 17080, BoNT A protease inconclusive
CCc1ccc2[nH]c(=O)c(C(c3nnnn3Cc3ccc(OC)cc3)N3CCOCC3)cc2c1 (centres undefined)	Bead autofluor 16212
Cc1cc(C)c2nncn2n1	none
Cc1ccc(C(c2nnnn2C(C)(C)C)N2CCC(C)CC2)cc1 (centres undefined)	Bead autofluor 20278
[O-][n+]1onc2c1CCc1c-2nn(-c2ccccc2Cl)[n+]1[O-]	none
O=C(O)C(Cc1ccccc1)N1C(=O)/C(=C/c2cccnc2)SC1=S (centres undefined)	none
Cc1nn(Cc2ccc(F)cc2)c(C)c1NC(=O)c1cc(-c2ccc3c(c2)OCO3)on1	none
Nn1c(SCC(=O)N2CCOCC2)nnc1-c1ccc(Cl)cc1Cl	none
COc1ccccc1NC(=O)c1ccccc1C(=O)O	none
Oc1ccccc1OCc1nc2ccccc2s1	Bead autofluor 22098
O=C(N/N=C/c1ccc(Br)o1)/C(=C/c1ccc([N+](=O)[O-])cc1)NC(=O)c1ccccc1	none
CSc1ccccc1NC(=O)Nc1ccccc1	Bead autofluor 25193, BoNT A protease inconclusive
Cc1[nH]c2ccccc2c1/C=N/NC(=S)NC(C)C	BoNT A protease 59.2
COc1cc(-c2nc3cnccc3n2C)cc(OC)c1OC	BoNT F protease inconclusive
CCCCn1nnc(NC(=O)COc2ccc(Cl)c(C)c2)n1	Bead autofluor 17759
COc1ccc(C(=O)Cc2ccc(OC)c(OC)c2)cc1	none
CC(C)C[C@@H](CO)N1CCN(Cc2ccccc2)CCC1=O	none
COc1cc2[nH]c(=S)n(C3CCCC3)c(=O)c2cc1OC	Bead autofluor 23713
Cc1cccc(NC(=O)C2CCCN2C(=O)OCC(C)C)c1C (centres undefined)	Bead autofluor 21398
CCNC(=S)NNC(=O)c1cccn(Cc2ccc(Cl)cc2Cl)c1=O	Bead autofluor 22212, BoNT A protease inconclusive
COc1ccccc1OCC(=O)N1CCN(C(=O)COc2ccccc2OC)CC1	none
CCC(=O)N1N=C(c2ccc(NS(C)(=O)=O)cc2)CC1c1ccc(C)cc1 (centres undefined)	Bead autofluor 19251, BoNT A protease inconclusive
O=C1NC[C@H](CCCCN2CCN(CCc3ccccc3)C(=O)C2=O)N(CCc2ccc(O)cc2)C1=O	none (no result: 3CLpro inhibitor)
CC(C)COP(=O)(c1ccc(N(C)C)cc1)C(O)c1ccccn1 (centres undefined)	none
O=C(NC1(C(F)(F)F)C(=O)Nc2c1c(=O)[nH]c(=O)n2Cc1ccccc1)c1ccc(Cl)cc1Cl (centres undefined)	Bead autofluor 16727
O=C(CN1CCN(c2ccccc2)CC1)Nc1c(C(=O)C2CC2)oc2ccccc12	Bead autofluor 20951, BoNT A protease inconclusive
CCCCNC(=O)COC(=O)c1ccc(NS(=O)(=O)c2ccc3c(c2)OCCO3)cc1	Bead autofluor 21536
CC(=O)Nc1ccc(Oc2ccc(NC(C)=O)c(NC(C)=O)c2)cc1	none
COCC(=O)Nc1ccc(N2CCOCC2)c(S(=O)(=O)Nc2ccc(OC)cc2)c1	none (no result: 3CLpro inhibitor)
O=C1CSC(=S)N1/N=C/c1ccc(O)c(O)c1O	none
O=C(O)CCc1ccc(-c2ccc(Br)cc2)o1	Bead autofluor 23745, BoNT A protease inconclusive
CCOC(=O)CC(=O)CSCC(=O)Nc1ccc(C)cc1	Bead autofluor 22826
CS(=O)(=O)c1ccc(Cl)c(NC(=O)CSc2nnc(C3CC3)n2C2CC2)c1	none (no result: 3CLpro inhibitor)
CC(C)(C)C(=O)OCc1cn(-c2ccc(Cl)cc2)nn1	Bead autofluor 19456, BoNT A protease inconclusive
O=C(c1cccc(C(F)(F)F)c1)N1CCC(O)(CS(=O)(=O)Cc2ccccc2)CC1	none
COCCn1c(SCC(=O)NC2CCCC2)nnc1-c1ccncc1	none
CN(Cc1ccccc1)S(=O)(=O)c1cccc2cccnc12	Bead autofluor 24517
COC(=O)c1cc2c(n(-c3ccccc3)c1=O)CCCC2=O	none (no result: 3CLpro inhibitor)
Cc1cccc(-c2noc(CCCC(=O)N3CCOCC3)n2)c1	Bead autofluor 21401
C=CCn1c(=S)[nH]c2cc(-c3ccccc3)sc2c1=O	none
CC(=O)Nc1ccc(OCCOc2ccc(NC(C)=O)cc2)cc1	none

Compound activity as filed in PubChem BioAssay.
